{"source": "PubChem BioAssay (NCATS)", "note": "Results filed as inconclusive are left out. The source made the active and inactive calls. Calls come from the whole dose curve; as a rule, active = well fitted inhibition curve with a large enough effect; inconclusive = small, poorly fitted or top-dose-only effect; inactive = flat fitted curve, though single readings scatter. % is set by controls: 0 for no effect and ±100 for the full control effect; potency is the fitted concentration of half-maximal effect.", "data": [{"assay": "P-glycoprotein substrates identified in KB-8-5-11 adenocarcinoma cell line, qHTS therapeutic library screen (AID 1346987); note: nearly all actives have a fitted effect of over 65% in size", "conditions": "KB-8-5-11 (P-gp overexpressing) viability, CellTiter-Glo, 72 h; series mostly up to 44.5 µM; activity change, negative = cytotoxicity: at the top concentration", "outline": "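Steps: plate 500 KB-8-5-11 cells/well in DMEM + 10% FCS (colchicine removed); pin compounds in dose-response; incubate 72 h, 37 degree C, 5% CO2; add CellTiter-Glo, 5 min; read luminescence.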", "values": [{"smiles": "CC[C@H]1CN(c2nc(N)c(C(N)=O)nc2Cl)CCN1C1CCN(Cc2ccc(Cl)cc2)CC1", "activity change, negative = cytotoxicity": "-25.6% (inactive)"}, {"smiles": "Cc1ccc(O)cc1Nc1ccnc(Nc2cccc(C(N)=O)c2)n1", "Potency": "23.1 µM (active)"}, {"smiles": "Clc1ncoc1-c1c[nH]c2ccccc12", "activity change, negative = cytotoxicity": "-2.16% (inactive)"}, {"smiles": "O=C(NCC(=O)N1CCCC1)Nc1ccc2cnccc2c1", "activity change, negative = cytotoxicity": "-6.07% (inactive)"}, {"smiles": "CC1(C)CC[C@]2(C(=O)O)CC[C@]3(C)C(=CCC4[C@@]5(C)C[C@@H](O)[C@H](O)C(CO)(CO)C5CC[C@]43C)C2[C@@H]1O", "note": "(some centres undefined)", "Potency": "7.96 µM (active)"}, {"smiles": "COc1cccc(-c2cc(F)ccc2C2Cc3nc(N)nc(C)c3C(=O)N2)n1", "note": "(centres undefined)", "Potency": "0.0259 µM (active)"}, {"smiles": "O=C(Nc1ccc(C(O)(C(F)(F)F)C(F)(F)F)cc1)c1ccc(C(F)(F)F)cc1", "Potency": "18.4 µM (active)"}, {"smiles": "O=C(c1c(F)ccc(NS(=O)(=O)N2CC[C@@H](F)C2)c1F)c1c[nH]c2ncc(-c3cnc(C4CC4)nc3)cc12", "activity change, negative = cytotoxicity": "-12.7% (inactive)"}, {"smiles": "COC(=O)CC[C@@H](C)C1CCC2C3CCC4C[C@H](OC(C)=O)CCC4(C)C3C[C@H](O)C21C", "note": "(some centres undefined)", "activity change, negative = cytotoxicity": "-7.52% (inactive)"}, {"smiles": "C/C=C/C=C/C=C/C(=O)O[C@@H]1C=C2COC(=O)[C@]2(O)[C@@]2(C)CCCC(C)(C)[C@H]12", "activity change, negative = cytotoxicity": "-7.86% [at 17.3 µM] (inactive)"}, {"smiles": "CCC(C)(OC(C)=O)C(=O)O[C@H]1[C@H](OC(C)=O)[C@]2(CO)[C@H](O)[C@H](O)[C@]3(C)C(=CCC4[C@@]5(C)CC[C@H](O[C@@H]6O[C@H](C(=O)O)[C@@H](O)[C@H](O[C@@H]7OC[C@H](O)[C@H](O[C@@H]8OC[C@H](O)[C@H](O)[C@H]8O)[C@H]7O)[C@H]6O[C@@H]6O[C@H](CO)[C@@H](O)[C@H](O)[C@H]6O)C(C)(C)C5CC[C@]43C)[C@@H]2CC1(C)C", "note": "(some centres undefined)", "activity change, negative = cytotoxicity": "-29% [at 9.29 µM] (inactive)"}, {"smiles": "C[C@@H](O[C@H]1OCCN(Cc2nn(P(=O)(O)O)c(=O)[nH]2)[C@H]1c1ccc(F)cc1)c1cc(C(F)(F)F)cc(C(F)(F)F)c1", "activity change, negative = cytotoxicity": "-6.43% [at 17.3 µM] (inactive)"}, {"smiles": "COC1CC(=O)C23C(=O)NC(CC(C)C)C2C(C)C(C)=CC3/C=C(\\C)CCCC1O", "note": "(centres undefined)", "activity change, negative = cytotoxicity": "-12.3% [at 17.3 µM] (inactive)"}, {"smiles": "COc1cc(CCO)ccc1O[C@@H]1O[C@H](CO)[C@@H](O)[C@H](O)[C@H]1O", "activity change, negative = cytotoxicity": "-3.09% (inactive)"}, {"smiles": "Nc1c(S(=O)(=O)c2ccccc2)c2nc3ccccc3nc2n1-c1ccc(F)cc1", "activity change, negative = cytotoxicity": "-20.3% (inactive)"}, {"smiles": "OCC(O)COc1ccc(Cl)cc1", "note": "(centres undefined)", "activity change, negative = cytotoxicity": "10.7% (inactive)"}, {"smiles": "COc1cc(C[C@@H]2NCCc3cc(O)c(O)cc32)cc(OC)c1OC", "activity change, negative = cytotoxicity": "-7.13% (inactive)"}, {"smiles": "CCC(c1ccccc1)c1noc(CCN(CC)CC)n1", "note": "(centres undefined)", "activity change, negative = cytotoxicity": "4.3% (inactive)"}, {"smiles": "CC1=CC2/C=C(\\C)CCC(O)C(=O)C(O)CC(=O)C23C(=O)NC(CC(C)C)C3C1C", "note": "(centres undefined)", "activity change, negative = cytotoxicity": "-13.5% [at 17.3 µM] (inactive)"}, {"smiles": "COc1cc(F)c(C(C)C)cc1-c1ccc(C(F)(F)F)cc1CN1C(=O)OC(c2cc(C(F)(F)F)cc(C(F)(F)F)c2)C1C", "note": "(centres undefined)", "outcome": "inactive"}, {"smiles": "CC(C)(S)C(=O)N[C@@H](CS)C(=O)O", "Potency": "inactive"}, {"smiles": "CS(=O)(=O)OCCCNCCCOS(C)(=O)=O", "activity change, negative = cytotoxicity": "9.05% (inactive)"}, {"smiles": "CC(O)(C(=O)C1CC1(CO)COC1OC(CO)C(O)C(O)C1O)C1C(O)CC2C3CC=C4CC(O)CC(O)C4(C)C3C(O)CC21C", "note": "(centres undefined)", "Potency": "0.611 µM (active)"}, {"smiles": "O=C1c2ccc(Nc3ccc(F)cc3F)cc2CCc2ccc(OCC(O)CO)cc21", "note": "(centres undefined)", "Potency": "14.6 µM (active)"}, {"smiles": "CCCCCCCCCCCCCCCCCC(=O)[O][Al]", "activity change, negative = cytotoxicity": "-2.19% (inactive)"}, {"smiles": "NCCCNCCCCNC(=O)C(O)NC(=O)CCCCCCN=C(N)N", "note": "(centres undefined)", "activity change, negative = cytotoxicity": "-27.9% (inactive)"}, {"smiles": "COc1cc(-c2nc(N[C@H](CO)Cc3ccccc3)ccc2C(=O)NCCOc2ccccc2)cc(OC)c1OC", "activity change, negative = cytotoxicity": "-0.52% (inactive)"}, {"smiles": "Cn1ncc2cc(-c3cnc(N)c(Cl)c3N3CCC4(CCNC4=O)CC3)ccc21", "activity change, negative = cytotoxicity": "1.5% (inactive)"}, {"smiles": "Cc1ccc(-c2ncccn2)c(C(=O)N2C[C@H](COc3ccc(F)cn3)CC[C@H]2C)c1", "activity change, negative = cytotoxicity": "-20.4% (inactive)"}, {"smiles": "C[C@H]1C[C@@H]2[C@H]([C@@H](O)C[C@@]3(C)[C@H]2CC[C@]3(O)C(=O)COC(=O)CCC(=O)O)[C@@]2(C)C=CC(=O)C=C12", "activity change, negative = cytotoxicity": "-2.88% (inactive)"}, {"smiles": "COc1cc2c(cc1OCCCN1CCCC1)N=C(N)C21CCC1", "activity change, negative = cytotoxicity": "6.8% (inactive)"}, {"smiles": "COc1ccccc1C(=O)Nc1cc2c(cc1N1CCCC1)n(C)c(=O)n2C", "Potency": "18.4 µM (active)"}, {"smiles": "C=C1/C(=C/C=C2\\CCC[C@]3(C)[C@@H]([C@H](C)/C=C/[C@H](O)C4CC4)CC[C@@H]23)C[C@@H](O)C[C@@H]1O", "activity change, negative = cytotoxicity": "-6.16% (inactive)"}, {"smiles": "CC(C)=CCC[C@](C)(O[C@@H]1O[C@H](CO[C@@H]2OC[C@@H](O)[C@H](O)[C@H]2O)[C@@H](O)[C@H](O)[C@H]1O)[C@H]1CC[C@]2(C)[C@@H]1[C@H](O)C[C@@H]1[C@@]3(C)CC[C@H](O[C@@H]4O[C@H](CO)[C@@H](O)[C@H](O)[C@H]4O)C(C)(C)[C@@H]3CC[C@]12C", "activity change, negative = cytotoxicity": "4.28% [at 17.3 µM] (inactive)"}]}]}
